High-throughput results from PubChem BioAssay.
Rows were chosen to be rich in hits. Some 3.5% of all compounds tested hit in one or more screens of this group.
MITF primary: human MITF inhibition, primary screen | O75030 | AlphaScreen MITF homodimerization, bead proximity signal | inhibition, % at 2.6 µM | 0.91% of 650,000 active | AID 1259374; in the data active means inhibition above about 50%;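 further: 0% = vehicle wells with protein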
GPR151 activ: activators of human GPR151 | Q8TDV0 | PathHunter beta-arrestin GPR151 cells, luminescence | 1% of 650,000 active | AID 1508602 | activation, % at 11.2 µM; in the data active means activation above about 4.9%;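 further: 0% = median of compound wells and 100% = cells with positive control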
Target sequence (Q8TDV0 whole entry, looked up): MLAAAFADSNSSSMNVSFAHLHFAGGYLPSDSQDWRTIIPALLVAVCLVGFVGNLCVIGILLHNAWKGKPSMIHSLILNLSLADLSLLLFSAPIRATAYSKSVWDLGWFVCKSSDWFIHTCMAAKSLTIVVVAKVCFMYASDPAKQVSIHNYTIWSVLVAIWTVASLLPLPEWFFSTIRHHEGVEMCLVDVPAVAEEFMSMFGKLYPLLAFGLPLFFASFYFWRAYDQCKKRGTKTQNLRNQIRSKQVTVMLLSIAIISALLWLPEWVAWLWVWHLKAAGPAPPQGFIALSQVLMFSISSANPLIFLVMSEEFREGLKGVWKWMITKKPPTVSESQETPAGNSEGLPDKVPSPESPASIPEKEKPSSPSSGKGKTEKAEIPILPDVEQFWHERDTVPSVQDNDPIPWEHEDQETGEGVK
FBW7 activator: activators of human E3 ligase FBW7. AID 1259310. AlphaScreen FBW7–phospho-cyclin E peptide binding, activator screen. Q969H0. 0.13% of 650,000 active. normalized activity (activation), % at 26.1 µM; in the data active means normalized activity above about 1.9%;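 further: purified mutant Fbw7 with reduced substrate affinity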
TEAD-YAP inh: TEAD-YAP interaction inhibition; HEK-TIYL cells, TEAD-Gal4/YAP UAS-luciferase luminescence; inhibition, % at 9.12 µM; 1.4% of 640,000 active; AID 1259422; in the data active means inhibition above about 32%;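 further: 0% = median of test compound wells and 100% = reference inhibitor wells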
MITF inh conf: confirmation of human MITF inhibitors | 16% of 4,700 active | shares compounds with MITF primary | inhibition, % at 2.6 µM | AlphaScreen MITF homodimerization, biotin/His-MITF beads | AID 1259372;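 active means inhibition above a cutoff derived from the DMSO control wells, cut at about 28% in these data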;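 further: 0% = MITF dimer wells with DMSO only; inhibitors lower the bead chemiluminescence by keeping MITF from dimerizing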
AS interf DR: AlphaScreen optical interference, dose response counter-screen | shares compounds with MITF primary | AlphaScreen optical interference counterscreen, cell-free | IC50, µM | 6% of 480 active; call rule not given here
AlphaScreen intf2: counter-screen: compounds optically interfering with AlphaScreen; inhibition, % at 2.6 µM; LysRS AlphaScreen counterscreen, signal interference, triplicate; AID 1259376; shares compounds with MITF primary; 7.6% of 4,700 active;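 active means inhibition above a cutoff derived from the DMSO control wells, cut at about 30% in these data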
* = called active by the depositor; · = not tested or not shown.

SMILES	MITF primary	GPR151 activ	FBW7 activator	TEAD-YAP inh	MITF inh conf	AlphaScreen intf2	others
O=C(c1ccccc1)N1CCC(N2CCN(Cc3ccccc3)CC2)CC1	83.1*	-2.3	0.4	10.8	4.6	-2.0
Cc1cc(C)n(C(=O)/C=C/c2ccc(Br)cc2)n1	55.4*	0.3	-0.1	-6.5	6.8	16.1
NC(=O)c1cncc(-c2cccs2)c1	69.6*	0.6	0.0	0.8	65.2*	13.1	AS interf DR=>6.5
COC(=O)c1c(OCc2ccccc2)cc(=O)n2c1CCN(Cc1cnn(C)c1C)CC2	13.1	1.2	0.2	-3.6	·	·
O=C(c1cccnc1)N1CCN(C2CCCC2)CC1	64.3*	0.4	0.1	-2.4	1.0	7.6
Fc1cccc(CN2CCN(CC3CC=CCC3)CC2)c1 (configuration not stated)	83.1*	3.0	0.0	-4.4	-0.8	-3.4
COC(=O)Cc1c(C)c2c(OCC(=O)c3cccc([N+](=O)[O-])c3)cc(C)cc2oc1=O	-2.7	2.7	-0.1	-10.8	·	·
CNC(=O)c1ccccc1Nc1cc(Nc2ccc(-c3cncnc3)cc2OC)ncc1C(F)(F)F	36.4	-0.1	1.6	13.3	·	·
O=C(c1ccc([N+](=O)[O-])cc1)N1CCN(Cc2cccc3ccccc23)CC1	57.7*	2.0	-0.4	-5.5	29.0*	16.4	AS interf DR=>5.48
CCc1cc2c(C)cc(=O)oc2cc1O	3.7	-0.4	-0.1	-3.4	·	·
N#Cc1ccc(OCC(=O)NN=C2CCCC2)cc1	14.5	0.7	0.4	-0.3	·	·
CC1CN(C2CCN(S(=O)(=O)c3ccc(F)cc3)CC2)CC(C)O1 (configuration not stated)	56.6*	-0.1	0.7	0.5	-0.1	-0.1
COC(=O)c1c(OCc2cccnc2)cc(=O)n2c1CCN(C(=O)C1CCCCC1)CC2	68.7*	-1.0	0.0	-0.6	-5.8	1.8
CCN1C(=O)NC(c2ccc([N+](=O)[O-])cc2)C(C(=O)OCCc2ccccc2)=C1C (configuration not stated)	75.9*	-0.6	0.6	-10.1	1.7	21.8
CCN1C(=O)CC(Nc2ccc(N(C)C)cc2)C1=O (configuration not stated)	25.0	-0.2	0.0	5.6	·	·
Cc1cccc(OCC(=O)Nc2cc(C)c(C)cc2O)c1	98.0*	-0.5	-0.1	-2.5	-12.4	3.2
Cc1onc(-c2ccccc2)c1C(=O)Nc1cccc(C#N)c1	70.1*	-0.1	1.1	7.6	8.7	8.8
Cc1ccc(NC(=O)C(=O)NNC(=O)COc2ccc3ccccc3c2)cc1	-7.8	0.5	0.0	1.0	·	·
CC1(C)C(=O)OC(c2ccc(Br)o2)C2(CCCCC2)C1=O (configuration not stated)	-0.8	-0.8	0.2	4.7	·	·
COC(=O)C1=C(C)Nc2c(c(=O)n(C)c(=O)n2C)C1c1ccccc1Cl (configuration not stated)	-10.4	4.0	0.0	8.6	·	·
O=C(O)C1CC(O)CN1C(=S)NC1CCCCC1 (configuration not stated)	15.1	-1.3	0.2	-5.9	·	·
COCCn1nnnc1C(c1ccc(Cl)cc1)N1CCSCC1 (configuration not stated)	66.3*	-0.5	0.2	-8.7	10.4	11.7
C=CCN(CC=C)CCOc1ccc(C)cc1OC	24.6	-0.1	-0.5	-5.3	·	·
COc1cccc(OC)c1OCCCN1CC(C)OC(C)C1 (configuration not stated)	62.0*	0.7	-0.2	5.9	6.7	10.1
COc1ccc(C(OCC(O)CNCCN(C)C)c2ccc(OC)cc2)cc1 (configuration not stated)	66.7*	-1.1	0.7	-2.2	10.9	10.4
SMILES	MITF primary	GPR151 activ	FBW7 activator	TEAD-YAP inh	MITF inh conf	AlphaScreen intf2	others
COCCNC(=S)Nc1ccn(Cc2ccc(F)cc2)n1	17.0	-0.3	-0.1	5.1	·	·
CCOc1ccc(NCC(=O)Nc2ccc(F)cc2)cc1	68.1*	-0.3	-0.1	-26.6	5.4	1.4
O=C(Nc1ccc(Br)cc1F)c1ccc(Cl)c([N+](=O)[O-])c1	17.6	-1.2	0.2	-12.4	·	·
Cc1ccccc1S(=O)(=O)NNC(=O)C(=O)NNc1ccccn1	53.7*	1.2	-0.3	-0.6	47.0*	75.1*
CCc1cccc2c(=O)c(C(=O)NCc3ccc(OC)cc3)c[nH]c12	5.5	-1.2	1.0	-5.3	·	·
O=C(c1cccnc1)N1CCN(Cc2ccncc2)CC1	85.7*	-2.1	0.4	14.2	7.0	15.3
CN(CCc1ccccn1)Cc1ccccc1F	79.4*	0.5	0.2	-1.0	1.6	19.2
O=C(COc1ccccc1C(=O)OC1CCCC1=O)Nc1cccc(C(F)(F)F)c1 (configuration not stated)	62.5*	1.7	-0.2	5.7	72.5*	3.1	AS interf DR=>6.77
Cc1ccc(S(=O)(=O)C(CNC(=O)c2ccco2)c2cccs2)cc1 (configuration not stated)	95.5*	1.4	1.2	-4.7	82.7*	4.6	AS interf DR=>6.56
Cc1cc(NCCCN2CCCC2=O)nc(-c2ccccc2)n1	3.4	0.4	0.1	-30.8	·	·
O=C(Cc1ccccc1)N1CCC(N2CCN(c3ccccc3)CC2)CC1	55.1*	1.2	0.1	4.6	-1.8	3.4
CN(CCC(N)=O)Cc1ccc(F)cc1	55.5*	-2.5	0.5	10.8	-12.1	-8.3
N#Cc1cc[n+](CC(=O)c2cccc([N+](=O)[O-])c2)cc1	63.0*	0.9	-0.1	0.8	-16.1	-0.8
CN1CCC(NCc2ccc(F)cc2)CC1	57.3*	3.4	0.1	-14.8	-2.5	-3.3
COc1ccc(CN2CCN(C(=O)c3ccccc3)CC2)cc1Br	46.2	-1.9	0.0	6.0	·	·
Cc1cc(=O)[nH]c(N/N=C/c2cc(Cl)cc(Cl)c2O)n1	34.1	-1.9	0.0	10.8	·	·
c1ccc(CN2CCN(c3ncccn3)CC2)nc1	13.7	-2.6	0.8	-1.6	·	·
Cc1cc(C(C)(C)C)ccc1OCCOCCN(C)C	72.3*	2.5	0.4	11.8	-2.2	-6.7
CCN(CC(=O)Nc1ccc(OC)cc1)CC(=O)NC(C)(C)C	9.1	-1.1	0.0	-2.1	·	·
CC1CCCC(N2CCN(Cc3ccc4c(c3)OCO4)CC2)C1 (configuration not stated)	67.7*	-1.0	0.7	-16.5	-1.1	0.0
O=C(Cc1cccc2ccccc12)Nc1ccc2c(c1)OCO2	-23.9	0.1	-0.1	-10.2	·	·
CCC(C)NC(=O)C1CCN(C(=O)c2cnn(-c3ccccc3)c2-n2cccc2)CC1 (configuration not stated)	-11.9	1.5	0.0	-5.8	·	·
CN(Cc1ccccc1)C(=O)COC(=O)/C=C/c1ccco1	10.5	-0.8	-0.2	-4.6	·	·
CCOC(=O)CSc1nnc(NC(=O)C2CC2)s1	-0.1	-1.6	0.1	-4.5	·	·
Cc1nc2ccccc2n1CC(O)COc1ccc2ccccc2c1 (configuration not stated)	11.1	0.6	-0.4	14.5	·	·
CCOc1ccc(N(CC(=O)O)CC(=O)O)cc1	-3.9	1.0	-0.2	-6.2	·	·
COc1cc2cc3c(N)c(C(=O)Nc4sc(C)c(C)c4C#N)sc3nc2cc1OC	62.3*	1.2	-0.2	-0.5	70.1*	22.4	AS interf DR=>6.48
